Bioassay records as filed in PubChem.
The list is not random: actives were taken first. Their share in the collection is about 4.4%.
D1 ag – Allosteric Agonists of the Human D1 Dopamine Receptor: qHTS | D(1A) dopamine receptor (Homo sapiens), P21728 | HEK293 T-REx D1 cells, calcium flux, agonist mode | activation, % at 2 µM | hit rate 1% among 360,000
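Tetracycline-induced HEK293 TREx D1 cells, force-coupled to calcium signalling, were dye-loaded with a no-wash calcium kit. Compound was pin-added after a 10 s baseline. Fluorescence was read kinetically at 1 cycle/s for 180 s, with calcium rises flagged as agonism.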
USP1-UAF1 inh – Inhibitors of USP1/UAF1: Primary Screen. Ubiquitin carboxyl-terminal hydrolase 1 (Homo sapiens), O94782. recombinant USP1/UAF1, Ub-Rhodamine cleavage fluorescence. Potency, µM (highest dose often 57.1 µM), hits mostly inhibitors. hit rate 0.23% among 390,000; active = well fitted inhibition curve with a large enough effect; inconclusive = small, poorly fitted or top-dose-only effect; inactive = no such curve, though single readings can be large or run the other way; note: nearly all actives have a fitted effect of over 60% in size
Target sequence (O94782 whole entry, looked up): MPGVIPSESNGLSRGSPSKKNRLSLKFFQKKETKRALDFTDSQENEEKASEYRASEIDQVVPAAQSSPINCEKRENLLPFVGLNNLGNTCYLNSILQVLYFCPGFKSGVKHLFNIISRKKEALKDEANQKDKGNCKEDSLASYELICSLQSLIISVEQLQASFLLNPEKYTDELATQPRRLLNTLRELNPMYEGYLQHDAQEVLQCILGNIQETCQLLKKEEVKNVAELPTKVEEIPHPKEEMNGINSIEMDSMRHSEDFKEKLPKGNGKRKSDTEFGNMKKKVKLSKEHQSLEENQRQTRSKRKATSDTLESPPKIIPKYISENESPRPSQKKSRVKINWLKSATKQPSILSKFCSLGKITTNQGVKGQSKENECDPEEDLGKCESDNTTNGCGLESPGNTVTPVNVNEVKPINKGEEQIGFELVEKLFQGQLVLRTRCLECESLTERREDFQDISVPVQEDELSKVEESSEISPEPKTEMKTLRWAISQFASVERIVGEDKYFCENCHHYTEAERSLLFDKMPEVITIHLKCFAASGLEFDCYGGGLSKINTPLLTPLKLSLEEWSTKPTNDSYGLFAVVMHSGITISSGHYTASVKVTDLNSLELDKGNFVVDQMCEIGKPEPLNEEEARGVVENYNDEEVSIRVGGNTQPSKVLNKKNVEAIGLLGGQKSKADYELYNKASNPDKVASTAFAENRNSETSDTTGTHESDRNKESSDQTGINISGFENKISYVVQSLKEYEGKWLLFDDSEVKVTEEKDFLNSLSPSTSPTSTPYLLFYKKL
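Step one: compound is pinned into 1nM USP1/UAF1 in HEPES pH 7.8 buffer with TCEP. Step two: 15 min room-temperature incubation. Step three: Ub-Rho (150nM final) starts cleavage, tracked by fluorescence over six one-minute reads.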
D1 antag – Antagonist of Human D 1 Dopamine Receptor: qHTS. AID 504652, 2011. D(1A) dopamine receptor (Homo sapiens), P21728. hit rate 3.2% among 360,000. HEK293 TREx D1 cells, calcium flux, dopamine EC80; hits give low values. activity change, negative = inhibition, % at 10 µM; in the data active = activity change below about -30%
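Tetracycline-induced HEK293 T-REx cells with force-coupled D1 receptor were loaded with a no-wash calcium dye. Compound was added after a 10 s baseline and read kinetically for 180 s; EC80 dopamine was then added and calcium flux followed another 180 s.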
D1 PAM – Potentiators of Human D1 Dopamine Receptor: qHTS | HEK293 TREx D1 cells, calcium flux, dopamine EC20 potentiation | potentiation, % at 10 µM | hit rate 0.036% among 360,000 | D(1A) dopamine receptor (Homo sapiens), P21728; in the data active = potentiation above about 30%
TRHR ag – qHTS for Small Molecule Agonists and Allosteric Enhancers of Human TRH Receptor: Primary Screen for Agonists; activation, % at 2 µM; TRHR cells, calcium flux fluo-8, FDSS agonist mode; hit rate 0.18% among 360,000; Thyrotropin-releasing hormone receptor (Homo sapiens), P34981
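TRHR-expressing cells loaded with fluo-8 calcium dye; 23 nL library compound pin-transferred, kinetic FDSS fluorescence (Ex 480/Em 530) recorded about 180 s for agonist-induced calcium release, before a 10 nM TRH EC20 addition for potentiator mode.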
TRHR PAM – qHTS for Small Molecule Agonists and Allosteric Enhancers of Human TRH Receptor: Primary Screen for Enhancers; Thyrotropin-releasing hormone receptor (Homo sapiens), P34981; enhancement, % at 2 µM; TRHR cells, fluo-8 calcium fluorescence, EC20 TRH enhancement; hit rate 0.66% among 360,000; in the data active = enhancement above about 30%
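TRHR-expressing cells loaded with fluo-8 calcium dye were read kinetically (ex 480/em 530) during compound addition, then stimulated with an EC20 of TRH (10 nM final). Enhancement of the Gq-mediated intracellular calcium response was scored.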
Each line names hits and unclear results; the compound was inactive in the other large screens. Cut-off read from the data, not from the text of the source, unless noted: active = activation above about 30%; inactive = the rest.

C[C@@H]1CN([C@H](C)CO)S(=O)(=O)c2ccc(Br)cc2O[C@@H]1CN(C)Cc1ccc(C(=O)O)cc1	none (no result: D1 ag, D1 antag, D1 PAM, TRHR ag, TRHR PAM)
Cc1cccc(-n2ncc3c(Nc4ccc(F)cc4)ncnc32)c1	D1 antag -49
CCCN(Cc1ccccc1)C(=S)Nc1cccc(C(F)(F)F)c1	D1 antag -31.6
O=C(CSc1nccn1Cc1ccc(F)cc1)Nc1ccc2c(c1)OCO2	none
Cc1cccc(C)c1NC(=O)COC(=O)c1c2c(nc3ccccc13)/C(=C\c1ccc3c(c1)OCO3)CCC2	D1 ag 94.5, D1 antag -33.5
O=C(CSc1nnc(CNc2ccc(F)cc2)o1)OC1CCCCC1	D1 antag -31
COc1ccc(C(=O)Nc2ccc(Nc3ccccc3)cc2)cc1OC	D1 antag -37
COc1ccc(C2(C)NC(=O)N(CC(=O)c3cc(C)n(C4CC4)c3C)C2=O)cc1 (centres undefined)	D1 ag 64.1
Cc1cc(NC(=O)CSc2nc3cc(Cl)ccc3s2)no1	none
Brc1ccc(OCCN2CCOCC2)cc1	none
COc1ccc(CC(=O)NC2CC(=O)N(c3cccc(F)c3)C2)cc1 (centres undefined)	USP1-UAF1 inh inconclusive (no result: D1 antag)
Cn1cc(Br)c(-c2cccc(NC(=O)CCC(=O)O)c2)n1	D1 antag -37
Cc1[nH]nc(N2CCCCCC2)c1[N+](=O)[O-]	D1 antag -41
Cc1cccc(Cn2c(=O)n(Cc3ccccc3)c(=O)c3c2c2cc(C)ccc2n3C)c1	none
CCc1cccc(NS(=O)(=O)c2cc(-c3cnc(C)o3)ccc2OC)c1	none
CC1CCc2c(sc(NC(=O)CSc3ncnc4c3cnn4-c3ccccc3Cl)c2C#N)C1 (centres undefined)	D1 antag -38.8
Cn1nnnc1SCCCNCc1cccc(OCc2ccccc2F)c1	D1 ag 45
O=[N+]([O-])c1ccccc1OCCN1CCCC1	D1 antag -38
O=C1c2ccccc2S(=O)(=O)N1CC1CC(c2ccccc2)=NO1 (centres undefined)	D1 antag -33.6
CCCC(=O)Nc1cccc(NC(=O)c2ccc(C)c([N+](=O)[O-])c2)c1	D1 antag -34
CCC(CC)COC(=O)C1=C(C)NC(=O)NC1c1ccc2c(c1)OCO2 (centres undefined)	none
Cc1ccc(C(=O)Nc2cccc(N3C(=O)C4CCC(C)CC4C3=O)c2)cc1 (centres undefined)	TRHR PAM 33
CCc1ccccc1Nc1nc2cc(Cl)c(Cl)cc2nc1-n1nc(C)cc1C	none
O=C(NNC(=O)c1cc(-c2cccc(Br)c2)nc2ccccc12)c1csc(N2CCOCC2)n1	D1 antag -84
O=C(CCCNC(=O)c1ccc(Cl)cc1)NCc1ccccc1Cl	none
COCCCN=C1NN=C(c2cc(C)n(-c3ccccc3)c2C)CS1	none
Cc1nn(-c2ccc(N3CCOCC3)nn2)c(C)c1CCC(=O)NCc1ccc(OC(C)C)cc1	none
CC(C)C[C@H]1CN=C(Nc2ccccc2)N1CCc1ccc(F)cc1	D1 ag 234.1, D1 antag -32.2, TRHR ag 39.3
COc1ccc(CCNc2ncnc3c2oc2ccccc23)cc1OC	D1 antag -69
CCCc1nc(C(C)(C)O)c(C(=O)O)n1Cc1ccc(-c2ccccc2-c2nn[nH]n2)cc1	D1 antag -43 (no result: USP1-UAF1 inh)
C/C(=N\NC(=O)c1nnn(-c2nonc2N)c1-c1ccc2c(c1)OCO2)c1cccs1	D1 ag 183, TRHR PAM 31
CCC1CN(C(=O)N2CCC(C(=O)NCCCc3ccccc3)CC2)c2ccccc2O1 (centres undefined)	none
CCCSc1nnc(NC(=O)c2sc3nc(-c4cccs4)ccc3c2N)s1	D1 ag 43, USP1-UAF1 inh inconclusive
CC(C)OC(=O)c1ccc(COC(=O)c2cccc(-c3nnc(-c4ccccc4)o3)c2)cc1	none
Cc1nc(Nc2ccccc2)sc1C(=O)c1ccccc1	D1 antag -33
Cc1ccc(CNC(=O)CSc2nc3n[nH]c(C)c3c(=N)n2-c2ccccc2Cl)cc1	none
O=C(c1ccccc1Cl)N(Cc1ccco1)c1ccccn1	none
O=C(Cn1c(SCc2ccccc2F)nc2ccncc21)Nc1ccccc1C(F)(F)F	none
Cc1cccc2sc(N(CCCN(C)C)C(=O)COc3ccccc3)nc12	D1 ag 64
COc1cccc(-n2c(C)nc3c(cnn3-c3ccc(C)c(C)c3)c2=O)c1	D1 antag -48
Cc1ccc(C)c(N2CCN(S(=O)(=O)c3cnc(N)nc3)CC2)c1	none
NC(=O)c1sc2nc3c(c(-c4ccco4)c2c1N)CCC3	none
O=C1c2ccccc2C(=O)C12OC2c1cccc2ccccc12 (centres undefined)	USP1-UAF1 inh 14µM
O=S(=O)(c1ccc(Cl)cc1)c1nc(-c2cccc(Br)c2)oc1NCc1ccccc1	TRHR PAM 31
CC1CN(c2ccc(NC(=O)c3ccco3)cc2C(=O)O)CC(C)O1 (centres undefined)	TRHR PAM 30.1
O=C(COCc1cc(-c2ccco2)on1)Nc1ccc(OC(F)(F)F)cc1	none
O=C(NC(NC(=S)Nc1ccc(Cl)c(Cl)c1)C(Cl)(Cl)Cl)c1ccco1 (centres undefined)	none (no result: D1 ag, D1 antag, D1 PAM, TRHR ag, TRHR PAM)
COc1ccc(C)cc1Nc1nc(N)c2ccccc2n1	D1 antag -36
CC1CCN(c2ncnc3c2c(-c2ccccc2)cn3-c2ccc(Br)cc2)CC1	none
O=C(NCCc1ccccc1)c1ccccc1F	D1 antag -36
CCN(CC)CC#CCC(O)(c1ccccc1)c1ccccc1	USP1-UAF1 inh inconclusive
Cc1ccc(S(=O)(=O)C(CNC(=O)COc2ccccc2)c2ccco2)cc1 (centres undefined)	none (no result: D1 antag)
CCOC(=O)c1cccc(NC(=O)C2Cc3ccccc3N2C(=O)c2ccccc2)c1 (centres undefined)	none
